Assay outcomes deposited in PubChem BioAssay by National Center for Advancing Translational Sciences (NCATS).
Rows were chosen to be rich in hits. Some 6.5% of all compounds tested hit in one or more screens of this group.
FMDV inh: High Throughput Screening for Foot and Mouth Disease Virus Antivirals; 410,000 compounds, 1.2% hits; FMDV antiviral cell-based qHTS; Potency, µM (titrated, usually from 57.9 µM), hits mostly inhibitors; calls by dose curve; tested in HEK293T cells; further: read-out not given here; nearly all actives have a fitted effect of over 45% in size
Vaccinia Venus: qHTS for Stage-Specific Inhibitors of Vaccinia Orthopoxvirus: Venus Reporter Primary qHTS | 330,000 compounds, 0.46% hits | AID 720580, 2013 | Vaccinia virus Venus reporter expression, fluorescence | Potency, µM (doses to about 36.5 µM), most hits filed as inhibitors; calls by dose curve; tested in A549 cells; further: nearly all actives have a fitted effect of over 30% in size
VACV mCherry inh: qHTS for Stage-Specific Inhibitors of Vaccinia Orthopoxvirus: mCherry Reporter Primary qHTS; AID 720579, 2013; 310,000 compounds, 0.63% hits; Vaccinia virus mCherry reporter infection, fluorescence; Potency, µM (doses to about 36.5 µM), usual class: inhibitors; calls by dose curve; tested in A549 cells; further: nearly all actives have a fitted effect of over 35% in size
Marburg entry inh: qHTS for inhibitors of binding or entry into cells for Marburg Virus; Marburg virus pseudotyped entry inhibition, cell reporter; 300,000 compounds, 1.8% hits; Potency, µM (top dose mostly 37.8 µM), hits mostly inhibitors; AID 540276, 2011; calls by dose curve; tested in HEK293 cells
Lassa entry inh: qHTS for Inhibitors of binding or entry into cells for Lassa Virus; Potency, µM (doses to about 37.9 µM), most hits filed as inhibitors; AID 540256, 2011; 300,000 compounds, 1.2% hits; Lassa virus pseudotype entry inhibition, cell reporter; calls by dose curve; tested in HEK293 cells; further: nearly all actives have a fitted effect of over 50% in size
HCMV inh: qHTS Assay for inhibitors of the human cytomegalovirus (HCMV). HFF cells, HCMV-luciferase reporter, 72 h; hits give low values. activity change, negative = inhibition, % at 57.5 µM. 410,000 compounds, 4.5% hits. AID 1259415, 2018; in the data active means activity change below about -60%; inconclusive means no clear call, values can overlap the other calls; inactive means above about -39%
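After 16 h attachment at 37C, HFF cells received test compound and HCMV-luciferase (1 PFU/cell); reporter luminescence read 72 h later, data normalized against buffer-only and known inhibitor Salinomycin.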
A number is an active result; i = inactive; ? = inconclusive; nt = no result given; [ ] = dose if it differs, or a comment.

SMILES | FMDV inh | Vaccinia Venus | VACV mCherry inh | Marburg entry inh | Lassa entry inh | HCMV inh
O=C(c1cccnc1)C1CCCN(Cc2ccc3c(c2)CN(C(=O)c2cnccn2)CCO3)C1 (stereo unspecified) | i | i | i | nt | nt | nt
Cn1cccc1C(=O)Nc1nc(-c2ccccn2)cs1 | i | nt | nt | ? | ? | -88
O=C(NCCc1ccc(Cl)cc1)C(=O)NCC(c1ccc2c(c1)OCO2)N1CCOCC1 (stereo unspecified) | i | i | i | nt | ? | i
COc1ccc(N2CCN([C@H]3CC(=O)NC3=O)CC2)cc1 | nt | nt | nt | i | nt | nt
CC(C)n1ncc2c(C(=O)Nc3cccc(C#N)c3)cc(C3CC3)nc21 | ? | nt | nt | nt | nt | -91
CCn1c(C)cc(C(=O)COC(=O)c2ccccc2[N+](=O)[O-])c1C | 5.62µM | i | i | ? | 0.316µM | nt
COc1cc(NC(=O)Cn2ncc(Cl)c(Cl)c2=O)c(C)cc1[N+](=O)[O-] | 12.6µM | ? | ? | 7.08µM | ? | -96.1
Cc1ccccc1C1(CC(=O)N2CCC[C@H]2C(N)=O)CC(=O)N(C2CCCC2)C1=O (stereo partly specified) | i | i | i | nt | nt | nt
CC(=O)[C@@]1(O)C(C)CC2C3C=C(C)C4=Cc5c(cnn5-c5ccccc5)C[C@]4(C)C3C(O)C[C@@]21C (stereo partly specified) | i | ? | i | 7.94µM | ? | ?
O=S(=O)(CC(CN1CCCCC1)N1CCCCC1)c1ccccc1 (stereo unspecified) | 35.5µM | nt | nt | nt | nt | -98.6
CCNc1nc(N)nc(-c2cc(Cl)ccc2O)n1 | i | 10µM | 10µM | ? | ? | nt
Cc1cc([N+](=O)[O-])ccc1N | i | i | i | ? | i | i
COC(=O)c1ccc(OC)c(CSc2nnc(COc3cccc(C)c3)o2)c1 | i | nt | nt | 16µM | i | i
O=C(CN1C(=O)c2ccccc2C1=O)NCC1Cc2cccc(-c3ncccn3)c2O1 (stereo unspecified) | i | i | i | nt | nt | nt
O=C1Cc2cc(NS(=O)(=O)c3ccc(Cl)cc3)cc3c2N1CCC3 | i | i | i | i | i | i
O=C1NC(=O)/C(=C\c2ccc(OCc3cccc(C(=O)O)c3)c(Cl)c2)N1 | i | i | i | ? | 6.3µM | i
CCC(=O)Oc1cc(C(C)(C)C)cc2cc(-c3nc(-c4ccc(OC)cc4OC)no3)c(=O)oc12 | ? | i | i | nt | i | i
COC(=O)c1cccc(N2C(=O)C[C@](Sc3ccc(OC)cc3)(C(=O)N3CCCC3)[C@H]2c2ccc(OC)cc2)c1 | nt | nt | nt | nt | nt | i
Cc1ccc(C(=O)Nc2ccccc2C(=O)Nc2ccccn2)cc1Cl | i | i | i | 12.6µM | i | i
O=C(NCc1ccc(F)c(F)c1)c1cnc(N2CCN(Cc3ccccc3)C2=O)s1 | nt | nt | nt | nt | nt | i
C[C@@H]1CCCCO[C@@H](CN(C)CC2CCCCC2)[C@@H](C)CN([C@H](C)CO)C(=O)c2cc(NC(=O)Nc3ccc4c(c3)OCO4)ccc2O1 | nt | nt | nt | nt | nt | i
NNC(=O)Nc1cccc(C(F)(F)F)c1 | i | i | i | i | i | i
COc1ccc2c(c1)-c1nc(-n3ncc(C(=O)N(C)CC4CCCN(C)C4)c3C3CC3)ncc1CC2 (stereo unspecified) | i | i | i | nt | nt | nt
CCc1ccc2oc(-c3ccc(C)c(NC(=O)c4ccc(C#N)cc4F)c3)nc2c1 | i | i | i | ? | ? | i
CCOC(=O)c1ccc(NC(=O)Cn2nc(SC)c(S(=O)(=O)c3ccc(Cl)cc3)c2N)cc1 | ? | ? | ? | ? | ? | -104
SMILES | FMDV inh | Vaccinia Venus | VACV mCherry inh | Marburg entry inh | Lassa entry inh | HCMV inh
C=CC1=C2C=C(C3CC3)N(Cc3ccccc3)C=C2C(=O)C(C)(OC(=O)c2ccco2)C1=O (stereo unspecified) | nt | nt | nt | i | nt | nt
Cc1ccc(NC(=O)CSC2=C(C#N)C(c3ccc4c(c3)OCO4)C3=C(CCCC3=O)N2)c(C)c1 (stereo unspecified) | i | nt | nt | i | ? | -65
O=C1c2ccccc2/C(=C\c2ccc3[nH]ccc3c2)N1c1ccccc1 | i | i | ? | nt | nt | -66.5
COc1ccc(CCNc2ncnc3cc(OC)c(OC)cc23)cc1OC | 20µM | i | i | ? | ? | i
COc1ccc(S[C@]2(c3nc(C)no3)CC(=O)N(c3ccc(OC)cc3)[C@@H]2c2ccc(OC)cc2)cc1 | nt | nt | nt | nt | nt | i
O=C(Nc1ccc([N+](=O)[O-])cc1)Nc1cnccn1 | i | nt | nt | nt | nt | -81.2
CC(C)CNC(=O)c1ccc(COc2ccc(Cl)cc2Cl)o1 | i | ? | i[1.46 µM] | i | 11µM | i
CC(=O)OC[C@H]1O[C@H](C#CC(C)(C)C)C=C[C@@H]1OC(C)=O | nt | nt | nt | i | nt | nt
Cc1ccc(OCC(=O)N/N=C/c2ccc([N+](=O)[O-])o2)cc1 | i | ? | ? | i | i | ?
CC1CCCN(C(=O)c2ccc3c(=O)n(Cc4ccc5c(c4)OCO5)c(=S)[nH]c3c2)C1 (stereo unspecified) | ? | nt | nt | i | i | -87
Cc1noc(/C=C/c2cccnc2)c1[N+](=O)[O-] | 14.1µM | nt | nt | nt | nt | -98.0
COCc1c(Br)c(C)nc2sc3c(=O)n(-c4cccc(Br)c4)nnc3c12 | i | i | i | i | i | i
Cc1cc(N=Cc2c(O)n(-c3ccc(C)c(C)c3)c(=O)c3ccccc23)no1 | nt | nt | nt | i | i | -64
O=C(Nc1ccc(-c2nc3ccccc3o2)cc1)c1ccc2c(c1)OCO2 | i | nt | nt | i | i | -108
CC(C)CC(=O)NC(=S)Nc1ccc(N2CCN(C(=O)c3cccs3)CC2)cc1 | ? | i | i | ? | 5.6µM | i
CCCCNc1ccc2c(c1)OC[C@H](Cc1ccccc1)NS2(=O)=O | nt | nt | nt | nt | nt | i
CCc1nc(-c2cc3ccc(C)cc3[nH]c2=O)no1 | i | nt | nt | i | ? | -71
CCCCc1ccc(Nc2cc(C)nc(-n3nc(C)cc3C)n2)cc1 | i | i[7.34 µM] | i[7.34 µM] | nt | ? | -97
N#C/C(=C(/O)COC(=O)CSc1ccc(Cl)cc1)c1nc2ccccc2[nH]1 | ? | i | i | i | i | -81
COc1ccc(-c2nsc3c(N4CCCCC4C)ncnc23)cc1 (stereo unspecified) | 0.032µM | i | i | nt | nt | -97
Cc1ccc(NCc2cccn2-c2nnc(N3CCC(C(=O)NCCC(C)C)CC3)s2)cc1 | ? | ? | i | i | nt | -67
COc1ccc(N2CCN(c3ncnc4c3nc3n4CCCCC3)CC2)cc1 | 11µM | ? | ? | nt | i | i
